Our source for the growth values is PubChem BioAssay (NCI).

The structures appear in SMILES notation. The panel holds about 83,000 compounds, 20% with a hit somewhere; the sample as a whole holds those more often.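 Assay: single dose, 48 h. Readout: percent growth (0 = no net growth; negative = cell death). Active: <10.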 A number with no mark means an inactive call. The source made the active and inactive calls.

Holding throughout (test): NCI-60 one-dose screen, 48 h (100 = growth as untreated, 0 = no growth, -100 = all killed)
What all share (settings): 10 µM unless noted

Assay [1] concerns HCT-15 colon.
The test system of assay [2] is HT29 colon.
The subject of assay [3] is SNB-75 CNS.
Assay [4] concerns SNB-19 CNS.
Assay [5] relates to U251 CNS.
For assay [6], the system named is PC-3 prostate.
For assay [7], the system named is SK-MEL-5 melanoma.
Assay [8] has as its system UACC-62 melanoma.
Assay [9] relates to LOX IMVI melanoma.
Assay [10] deals with SK-MEL-28 melanoma.
In assay [11] the test system is SK-MEL-2 melanoma.
Assay [12] concerns EKVX NSCLC.
Assay [13] deals with SN12C renal.
In assay [14] the test system is UO-31 renal.
Assay [15] concerns TK-10 renal.
Assay [16] relates to ACHN renal.
Assay [17] has as its system CAKI-1 renal.
The test system of assay [18] is CCRF-CEM leukemia.
The test system of assay [19] is MOLT-4 leukemia.

For the molecule `CCCCC[n+]1ccc(SCC(=O)N(C)c2ccc(Oc3ccccc3)cc2)c2ccccc21`, the growth in assay [1] is 100%; in assay [2], 101%; in assay [3] it was 115%; in [4], 89.1%; in assay [5], 95.8%; in assay [6], 103%. For the same molecule, the growth in assay [7] was 95.2%; in [8] it was 75.4%; in assay [9], 102%; in assay [10], 108%; in assay [11], 106%; in assay [12] it was 114%. Further, the growth in [13] was 95.5%; in assay [14], 86.9%; in [15] it was 99.6%; in assay [16], 107%; in assay [17] it was 93.5%; in [18], 85%. In addition, in [19], the growth is 82%.

Consider `COc1ccc(/C=C2\Oc3cc(OCCCN4CCCCC4)ccc3C2=O)cc1OC`, for which the growth in [1] is 76.4%; in assay [2] it was 59.3%; in assay [3], 78.9%; in assay [4], 93.7%; in assay [5], 94.2%; in assay [6], 79.6%. The growth in [7] was 94.5%; in [8], 99.1%; in assay [9], 81.7%; in [10], 105%; in assay [11], 108%; in [12] it was 91.5%. For the same molecule, the growth in assay [13] was 93.5%; in assay [14] it was 67.9%; in assay [15] it was 89.1%; in assay [16] it was 93.2%; in assay [17], 92.8%; in [18], 28.9%. The growth in assay [19] was 83.3%.

For `CCN(CC)c1ccc(/C=N/NC(=O)CSc2nc3ccccc3c(=O)n2Cc2ccc(S(N)(=O)=O)cc2)c(O)c1`, the growth was 47.5% in [1]; 32.1% in [2]; 38.8% in assay [3]; 41.8% in [4]; 24.4% in assay [5]; 48.8% in assay [6]. The growth in assay [7] was 5.72% (active); in [8], 6.51% (active); in assay [9], 1.32% (active); in assay [10], 33.1%; in [11], 10.5%; in assay [12] it was 35.1%. In addition, the growth in assay [13] is 32.5%; in assay [14] it was 45.9%; in [15] it was 15.1%; in assay [16], 33.6%; in [17] it was 31%; in [18], 10.8%. Besides, in assay [19], the growth is 11.1%.

In the case of `CCCCCC(=O)Oc1ccc(/C(=C(/C)Cc2ccc(OC)cc2)c2ccc(OCCCN(C)C)cc2)cc1`, the growth in [1] is 24.6%; in assay [2], 10.8%; in assay [3], 77%; in assay [4], 84.1%; in assay [5] it was 56.2%; in assay [6], 86.2%. The growth in assay [7] was 63.5%; in assay [8], 47.7%; in [9] it was 50.7%; in [10] it was -1.63% (active); in assay [11], 114%; in assay [12] it was 88.7%. Also, the growth was 79.5% in assay [13]; 58.6% in assay [14]; 100% in [15]; 91.9% in [16]; 78.3% in assay [17]; 68.1% in [18]. The growth in [19] was 53.5%.

For `O=C(c1nc2ccccc2[nH]1)C1C(c2ccc(Br)cc2)C2CC3CCCC[C@H]3N2[C@@]12C(=O)Nc1cc(Cl)ccc12` (some centres not stated), the growth in assay [1] was 23.7%; in assay [2], 27.9%; in assay [3] it was 49.1%; in [4], 49.8%; in [5], 43.9%; in [6] it was 28.4%. The growth is 51% in [7]; 58% in assay [8]; 30% in assay [9]; 62.4% in [10]; 73.3% in assay [11]; 37% in assay [12]. The growth in assay [13] is 39.7%; in [14] it was 20.6%; in assay [15], 40.7%; in assay [16], 29.9%; in assay [17] it was 17.7%; in assay [18] it was 32%. Besides, in assay [19], the growth is 6.93% (active).

For `CCOC(=O)[C@@H](C)C[C@H](Cc1ccccc1)NC(=O)c1csc([C@@H](C[C@H](C(C)C)N(C)C(=O)[C@@H](NC(=O)[C@H]2C[C@H](O[Si](C)(C)C(C)(C)C)CCN2C)C(C)C)OC(C)=O)n1`, the growth in [1] is -6.05% [9.25 µM] (active); in assay [2], -71.7% [9.25 µM] (active); in assay [3], 7.94% [9.25 µM] (active); in assay [4] it was 5.09% [9.25 µM] (active); in [5] it was -17.3% [9.25 µM] (active); in assay [6] it was 6.78% [9.25 µM] (active). Further, the growth in assay [7] is -14.5% [9.25 µM] (active); in [8], 4.13% [9.25 µM] (active); in assay [9], 4.27% [9.25 µM] (active); in assay [10], 24.2% [9.25 µM]; in [11], -21.2% [9.25 µM] (active); in assay [12], 24.1% [9.25 µM]. The growth in assay [13] was 3.13% [9.25 µM] (active); in assay [14], 8.06% [9.25 µM] (active); in assay [15], 12.1% [9.25 µM]; in [16], 5.74% [9.25 µM] (active); in assay [17] it was 15.9% [9.25 µM]; in assay [18], 0.176% [9.25 µM] (active). In addition, the growth in assay [19] is 1.33% [9.25 µM] (active).

As for `COc1cc2cc(CN3CCN(c4nccc(-c5ccc6ccccc6c5)n4)CC3)c(=O)[nH]c2cc1OC`, the growth was 21.2% in assay [1]; 69% in assay [2]; 104% in assay [3]; 76.7% in assay [4]; 22.9% in assay [5]; 60.7% in assay [6]. In addition, the growth was 85.4% in assay [7]; 95.1% in [8]; 90.2% in [9]; 102% in assay [10]; 97.8% in [11]; 94.5% in [12]. Besides, the growth in assay [13] was 51.7%; in assay [14], 74.9%; in assay [15], 91%; in assay [16], 75.7%; in assay [17], 99.5%; in assay [18], 49.1%. Besides, in [19], the growth was 54.1%.

On to `COc1cc2c(=O)n(CCCN(C)C)c3c4cc5c(cc4ccc3c2cc1OC)OCO5`, for which the growth is 52.1% in [1]; 30.5% in assay [2]; 90.2% in [3]; 52.6% in [4]; 55.8% in assay [5]; 50.8% in assay [6]. Further, the growth was 71% in assay [7]; 59.4% in assay [8]; 36.3% in [9]; 87.2% in assay [10]; 89% in assay [11]; 85% in assay [12]. For the same molecule, the growth in [13] is 50.4%; in [14] it was 41.9%; in [15], 84.5%; in assay [16], 36.8%; in assay [17], 62%; in [18], 13.8%. Moreover, the growth in [19] was -9.29% (active).
